From PubChem BioAssay (EPA / NIEHS)
Where “and” joins values, the source holds several entries; their conditions need not be identical. Identical values can stand only once. Some structures have more than one record in an assay (separate samples or runs), and their calls can disagree. Calls of active or inactive are those of the source. The calls were made as follows: active = hit-call score of the fitted dose curve at least 0.9, where 1 is the maximum; inactive = score below 0.9.

What was measured:
[1] = BSK_CASM3C_Proliferation: Cell Proliferation Assessment in the BioMAP Diversity Plus: CASM3C Assay (AID 2283047); settings: primary human coronary artery smooth muscle cells;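 also: sulforhodamine B total protein stain as relative cell number at 560 nm; sub-confluent cells exposed 48 h before staining; fitted both ways against DMSO so gain or loss of cell number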
[2] = BSK_CASM3C_SRB: Viability Assessment in the BioMAP Diversity Plus: CASM3C Assay (AID 2283050); settings: primary human coronary artery smooth muscle cells
[3] = read-out: Interferon-gamma inducible Protein 10 (IP10), CXCL10 (gene 3627); assay: BSK_hDFCGF_IP10: BioMAP Diversity Plus: hDFCGF Assay for Interferon-gamma inducible Protein 10 (IP10) Biomarker Activity (AID 2283053); settings: primary human foreskin fibroblasts; actives raise or lower the signal
Procedure, shortened: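 IP-10 levels, quantified by ELISA, are taken from human foreskin fibroblast cultures 24 h after chemical treatment, with DMSO serving as negative control and baseline for bidirectional analysis.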

[4] = read-out: Interleukin-8 (IL8), CXCL8 (gene 3576); assay: BSK_hDFCGF_IL8: BioMAP Diversity Plus: hDFCGF Assay for Interleukin-8 (IL8) Biomarker Activity (AID 2283058); settings: primary human foreskin fibroblasts; actives raise or lower the signal
Procedure, shortened: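 IL-8 levels from compound-treated primary human fibroblasts were read by ELISA at 24 h, with DMSO serving as baseline for bidirectional fitting.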

[5] = BSK_hDFCGF_Proliferation: Cell Proliferation Assessment in the BioMAP Diversity Plus: hDFCGF Assay (AID 2283059); settings: primary human foreskin fibroblasts;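 also: curves fitted for both rise and fall of signal versus DMSO baseline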
Procedure, shortened: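 This proliferation readout used SRB total-protein staining of human foreskin fibroblasts […], normalized to DMSO with bidirectional curve fitting.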

[6] = read-out: Macrophage colony-stimulating factor (MCSF), CSF1 (gene 1435); assay: BSK_hDFCGF_MCSF: BioMAP Diversity Plus: hDFCGF Assay for Macrophage colony-stimulating factor (MCSF) Biomarker Activity (AID 2283060); settings: AC50: primary human foreskin fibroblasts, actives raise or lower the signal unless noted; outcome: primary human foreskin fibroblasts, actives raise or lower the signal unless noted
Procedure, shortened: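 M-CSF levels, determined by ELISA, are taken at 24 h after dosing human skin fibroblasts. Responses in either direction are fitted with DMSO serving as the baseline.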

[7] = BSK_hDFCGF_SRB: Viability Assessment in the BioMAP Diversity Plus: hDFCGF Assay (AID 2283061); settings: primary human foreskin fibroblasts;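 also: cells exposed to compound for 24 h before the read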
Procedure, shortened: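 Cells were dosed with test chemical, cultured 24 h, fixed with 10% TCA, then stained with 0.1% SRB and read at 560 nm. The fibroblasts were human foreskin primary cells, and DMSO served as baseline.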

[8] = read-out: TIMP metallopeptidase inhibitor 1 (TIMP1), TIMP1 (gene 7076); assay: BSK_hDFCGF_TIMP1: BioMAP Diversity Plus: hDFCGF Assay for TIMP metallopeptidase inhibitor 1 (TIMP1) Biomarker Activity (AID 2283062); settings: primary human foreskin fibroblasts; actives raise or lower the signal
Procedure, shortened: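 Fibroblasts from human foreskin are treated with test chemical and harvested at 24 h. TIMP-1 is quantified by ELISA, and gain or loss of signal is scored against DMSO.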

[9] = read-out: Matrix Metallopeptidase 1 (MMP1), MMP1 (gene 4312); assay: BSK_hDFCGF_MMP1: BioMAP Diversity Plus: hDFCGF Assay for Matrix Metallopeptidase 1 (MMP1) Biomarker Activity (AID 2283064); settings: primary human foreskin fibroblasts; actives raise or lower the signal
Procedure, shortened: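 hDFCGF primary fibroblasts (human foreskin); chemical added; 24 h; MMP1 by ELISA; bidirectional fit vs DMSO.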

[10] = read-out: Plasminogen activator inhibitor-1 (PAI1), SERPINE1 (gene 5054); assay: BSK_hDFCGF_PAI1: BioMAP Diversity Plus: hDFCGF Assay for Plasminogen activator inhibitor-1 (PAI1) Biomarker Activity (AID 2283066); settings: primary human foreskin fibroblasts; actives raise or lower the signal
Procedure, shortened: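 PAI-1 levels, determined by ELISA, served as the endpoint in human foreskin fibroblast cultures exposed to compound for 24 h, with DMSO as baseline.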

[11] = read-out: Interferon-gamma inducible Protein 10 (IP10), CXCL10 (gene 3627); assay: BSK_KF3CT_IP10: BioMAP Diversity Plus: KF3CT Assay for Interferon-gamma inducible Protein 10 (IP10) Biomarker Activity (AID 2283068); settings: primary human keratinocytes with fibroblasts; actives raise or lower the signal
Procedure, shortened: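 Signal is secreted/surface IP-10 by ELISA in a human primary skin co-culture of keratinocytes and foreskin fibroblasts, taken 24 h post-dosing; DMSO served as negative control.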

[12] = BSK_KF3CT_SRB: Viability Assessment in the BioMAP Diversity Plus: KF3CT Assay (AID 2283069); settings: primary human keratinocytes with fibroblasts;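 also: fitted for both signal gain and loss against DMSO baseline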
Procedure, shortened: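 Keratinocytes co-cultured with foreskin fibroblasts (human primary); chemical added, 24 h; fix 10% TCA, stain 0.1% SRB, A560. Bidirectional fit vs DMSO.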

[13] = read-out: Interleukin-1 alpha (IL1a), IL1A (gene 3552); assay: BSK_KF3CT_IL1a: BioMAP Diversity Plus: KF3CT Assay for Interleukin-1 alpha (IL1a) Biomarker Activity (AID 2283070); settings: primary human keratinocytes with fibroblasts; actives raise or lower the signal
Procedure, shortened: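 Chemicals were dosed onto co-cultured human keratinocytes and foreskin fibroblasts, IL-1a was quantified by ELISA at 24 h, and activity was fitted in both directions relative to DMSO controls.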

[14] = read-out: TIMP metallopeptidase inhibitor 2 (TIMP2), TIMP2 (gene 7077); assay: BSK_KF3CT_TIMP2: BioMAP Diversity Plus: KF3CT Assay for TIMP metallopeptidase inhibitor 2 (TIMP2) Biomarker Activity (AID 2283071); settings: primary human keratinocytes with fibroblasts; actives raise or lower the signal
Procedure, shortened: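 Keratinocyte–fibroblast co-culture, 24 h exposure; TIMP-2 ELISA, DMSO-normalised bidirectional fit. Parallel SRB (0.1%, TCA-fixed, 560 nm) total-protein staining gauges cytotoxicity.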

[15] = read-out: C-C motif chemokine 2 (Homo sapiens) (UniProt P13500); assay: BSK_KF3CT_MCP1: BioMAP Diversity Plus: KF3CT Assay for Monocyte Chemoattractant Protein 1 (MCP1/CCL2) Biomarker Activity (AID 2283073); settings: primary human keratinocytes with fibroblasts; actives raise or lower the signal
Procedure, shortened: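 Keratinocytes and foreskin fibroblasts were co-cultured, dosed with chemical, and sampled 24 h later. MCP-1 was quantified by ELISA, and the endpoint was analyzed with bidirectional fitting using DMSO as negative control.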

[16] = read-out: urokinase plasminogen activator (uPA), PLAU (gene 5328); assay: BSK_KF3CT_uPA: BioMAP Diversity Plus: KF3CT Assay for urokinase plasminogen activator (uPA) Biomarker Activity (AID 2283075); settings: primary human keratinocytes with fibroblasts; actives raise or lower the signal
Procedure, shortened: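 ELISA readout of uPA, analyzed for signal gain or loss relative to DMSO, from a human primary keratinocyte–foreskin fibroblast co-culture measured 24 h after chemical treatment.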

CD40, CD40 (gene 958) = assay: BSK_LPS_CD40: BioMAP Diversity Plus: LPS Assay for CD40 Biomarker Activity (AID 2283076); settings: primary human HUVEC with PBMC; actives raise or lower the signal
Procedure, shortened: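 CD40 signal, measured by ELISA, is fitted in both directions relative to DMSO vehicle. The system is an LPS-driven human vascular primary co-culture of endothelial cells and PBMC, sampled 24 h after compound addition.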

[17] = BSK_LPS_SRB: Viability Assessment in the BioMAP Diversity Plus: LPS Assay (AID 2283079); settings: primary human HUVEC with PBMC;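 also: total protein by sulforhodamine B absorbance as a cytotoxicity measure; measured one day after compound addition; fitted in both directions against DMSO so loss or gain of signal counts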
Procedure, shortened: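 Overt cytotoxicity was gauged by sulforhodamine B total-protein staining in a primary human vascular endothelial and mononuclear cell co-culture 24 h post-dosing. Activity was fitted in both directions relative to DMSO.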

[18] = read-out: Tumor necrosis factor (Homo sapiens) (UniProt P01375); assay: BSK_LPS_TNFa: BioMAP Diversity Plus: LPS Assay for Tumour Necrosis Factor alpha (TNFa) Biomarker Activity (AID 2283085); settings: primary human HUVEC with PBMC; actives raise or lower the signal;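 as to AC50: TNFa protein level quantified by ELISA in the co-culture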
Procedure, shortened: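 Primary human vascular co-culture of HUVEC and PBMC; TNFa ELISA 24 h after treatment, analysed as increase or decrease relative to DMSO control.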

[19] = read-out: Vascular cell adhesion molecule 1 (VCAM1), VCAM1 (gene 7412); assay: BSK_LPS_VCAM1: BioMAP Diversity Plus: LPS Assay for Vascular cell adhesion molecule 1 (VCAM1) Biomarker Activity (AID 2283086); settings: primary human HUVEC with PBMC; actives raise or lower the signal
Procedure, shortened: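 Primary human vascular co-culture (umbilical vein endothelium plus PBMC) stimulated with LPS received chemical; 24 h later VCAM-1 was read by ELISA. Overt cytotoxicity was assessed by sulforhodamine B staining of parallel cultures at the same time point.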

Measured: AC50

Tumor necrosis factor (Homo sapiens), sequence (P01375 whole entry, looked up): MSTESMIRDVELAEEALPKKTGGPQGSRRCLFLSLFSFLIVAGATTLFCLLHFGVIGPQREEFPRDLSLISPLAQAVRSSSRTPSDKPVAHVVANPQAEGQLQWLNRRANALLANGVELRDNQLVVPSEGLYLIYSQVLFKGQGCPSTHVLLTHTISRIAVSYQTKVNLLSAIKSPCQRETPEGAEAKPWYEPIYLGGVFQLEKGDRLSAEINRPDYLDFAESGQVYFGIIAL

CCCCC(CC)COC(=O)C=Cc1ccc(OC)cc1 (stereo unspecified)
active: [5] 13.2 µM and 11.7 µM | [6] 15.9 µM and 12.6 µM | CD40, CD40 (gene 958) 20 µM | [17] 32.1 µM and 36.7 µM
inactive: [1] | [2] | [3] | [4] | [7] | [8] | [9] | [10] | [11] | [12] | [13] | [14] | [15] | [16] | CD40, CD40 (gene 958) | [18] | [19]

COc1cc(CNC(=O)CCCC/C=C/C(C)C)ccc1O
active: [5] 1.26 µM and 1.37 µM
inactive: all other assays above

COc1ccccc1Oc1c(NS(=O)(=O)c2ccc(C(C)(C)C)cc2)nc(-c2ncccn2)nc1OCCO
active: [5] 20 µM and 15.3 µM
inactive: all other assays above

O=[N+]([O-])c1cc(S(=O)(=O)Nc2ccccc2)ccc1Nc1ccccc1
active: [3] 29.8 µM and 31.5 µM | [4] 38.9 µM and 36.7 µM | [5] 14 µM and 14.3 µM | [6] 29.3 µM and 29.5 µM | [7] 27.7 µM and 29 µM | [8] 30.3 µM and 29.5 µM | [9] 30.9 µM and 36.7 µM | [10] 26.6 µM and 25.4 µM | [11] 30.2 µM and 32.4 µM | [12] 34.6 µM | [13] 31 µM and 32.2 µM | [14] 32.6 µM and 30.4 µM | [15] 25.3 µM and 23.6 µM | [16] 32.8 µM and 32.9 µM | CD40, CD40 (gene 958) 32.6 µM and 20 µM | [17] 31.1 µM and 28.7 µM | [18] 5.14 µM and 5.08 µM | [19] 13.6 µM and 12.6 µM
inactive: [1] | [2]

OC(C(F)(F)F)(C(F)(F)F)C(O)(C(F)(F)F)C(F)(F)F
active: [1] 27.7 µM and 28.9 µM | [2] 30 µM and 26.9 µM | [3] 20.1 µM and 23.8 µM | [5] 15.5 µM and 16.8 µM | [6] 14.3 µM and 19.2 µM | [10] 33.1 µM and 33.8 µM | [11] 48.7 µM and 47.2 µM | [12] 46.9 µM and 58.2 µM | [13] 52.7 µM and 54 µM | [14] 50.7 µM and 51.8 µM | [15] 7.89 µM and 7.97 µM | CD40, CD40 (gene 958) 29.8 µM and 21.6 µM | [17] 30.3 µM and 24.3 µM | [19] 21.9 µM and 28.8 µM
inactive: [4] | [7] | [8] | [9] | [16] | [18]
